# High-throughput results deposited in PubChem by National Center for Advancing Translational Sciences (NCATS).
# Pf growth 48h = P. falciparum growth inhibition at 48 hours (one generation); P. falciparum luciferase growth in erythrocytes, 48 h; actives 5.9% (n = 310,000); AID 504832; Potency, µM (titrated, usually from 28.7 µM), for inactives: at the highest dose activity change, negative = inhibition, actives largely listed as inhibitors; note: % is set by controls: 0 for no effect and ±100 for the full control effect
#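 Luciferase-expressing P. falciparum in infected erythrocytes (2% hematocrit, 0.1% parasitemia final) in RPMI 1640/0.5% Albumax were exposed to compound for 48 hours at 37 C, 5% CO2; growth read as luminescence.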
# AmpC inh detg = inhibitors of E. coli AmpC beta-lactamase with detergent; P00811; AmpC hydrolysis of nitrocefin, absorbance 480 nm, 0.01% Triton; Potency, µM (top dose mostly 114 µM), inactives show at the highest dose activity change, negative = inhibition, actives largely listed as inhibitors; actives 0.041% (n = 370,000); AID 485294;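 note: 0% = no-compound wells and -100% = no-enzyme wells; nearly all actives have a fitted effect of over 25% in size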
# Target sequence (P00811 whole entry, looked up): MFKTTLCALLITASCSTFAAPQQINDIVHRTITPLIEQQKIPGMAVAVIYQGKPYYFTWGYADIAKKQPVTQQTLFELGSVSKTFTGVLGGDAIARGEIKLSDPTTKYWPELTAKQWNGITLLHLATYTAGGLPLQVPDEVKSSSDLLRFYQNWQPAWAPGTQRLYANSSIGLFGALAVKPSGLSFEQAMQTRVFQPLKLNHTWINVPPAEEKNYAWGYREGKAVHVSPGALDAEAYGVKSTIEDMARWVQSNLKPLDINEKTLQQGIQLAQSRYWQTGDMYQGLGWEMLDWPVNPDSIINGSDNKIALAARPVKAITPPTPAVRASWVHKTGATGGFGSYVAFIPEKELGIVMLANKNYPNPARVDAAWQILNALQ
#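 AmpC (5.3 nM in the dispensed reagent) in 20 mM phosphate pH 7.0 with 0.01% (detergent screen) or 0.0001% Triton X-100 was preincubated with compounds for 15 min at room temperature. Nitrocefin was then added from an 800 uM solution, and hydrolysis was followed at 480 nm.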
# Pf growth 96h = P. falciparum growth inhibition at 96 hour, primary screen for plastid delayed-death inhibitors. P. falciparum luciferase reporter growth, 96 h. Potency, µM (highest dose often 28.7 µM), for inactives: at the highest dose activity change, negative = inhibition, usual class: inhibitors. actives 6.9% (n = 320,000); note: % is set by controls: 0 for no effect and ±100 for the full control effect
#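 Infected RBCs, 2% Hct / 0.05% parasitemia final; luciferase-reporter P. falciparum; cpd 96 h, 37 C, 5% CO2; luciferase detection reagent; luminescence.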
# Sm TGR inh = inhibitors of Schistosoma mansoni thioredoxin glutathione reductase; Q962Y6; purified TGR, DTNB reduction, TNB absorbance 405 nm; Potency, µM (highest dose often 114 µM), for inactives: top-dose activity change, negative = inhibition, actives largely listed as inhibitors; actives 3% (n = 360,000); note: % is set by controls: 0 for no effect and ±100 for the full control effect; nearly all actives have a fitted effect of over 60% in size
#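 TGR 20 nM + NADPH 100 uM (dispensed conc.), cpd preinc 15 min RT; start with NADPH (500 uM addition) then DTNB (15 mM addition). Kinetic TNB absorbance, 405 nm filter. Four-parameter Hill fit across titration.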
# AmpC inh no detg = blocks E. coli AmpC beta-lactamase in detergent-free assay. P00811. AmpC nitrocefin hydrolysis, absorbance 480 nm, 0.0001% Triton. Potency, µM (doses to about 57.1 µM), inactives show at the highest dose activity change, negative = inhibition, actives largely listed as inhibitors. actives 0.52% (n = 330,000);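 note: plate controls were no compound for no effect and no enzyme for full effect; nearly all actives have a fitted effect of over 20% in size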
#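 20 mM phosphate pH 7.0 + 0.01% (detergent screen) or 0.0001% Triton X-100; 5.3 nM AmpC reagent; cpd preinc 15 min RT; nitrocefin (800 uM stock) to start; A480 q20 s × 4 min; Activity was normalised to no-enzyme and no-compound control wells.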
# SARS PLP yeast = inhibitors of SARS-CoV papain-like protease in yeast | Potency, µM (series often up to 32.9 µM), inactives show at the top dose activity, positive = growth rescue, actives largely listed as activators | AID 485353 | actives 0.19% (n = 330,000) | S. cerevisiae expressing SARS-CoV PLpro, growth rescue; calls by dose curve; note: 0% is about no effect; nearly all actives have a fitted effect of over 55% in size
# An asterisk follows results filed as active; i = inactive; ? = inconclusive; · = no result shown; [ ] = dose if it differs, or a comment. Hits are enriched below; roughly 12% of the tested compounds scored in any of these assays. Unless noted, calls come from the whole dose curve; as a rule, active = well fitted curve in the direction sought with a large enough effect; inconclusive = small, poorly fitted or top-dose-only effect, or another doubt; inactive = no such curve, though single readings can be large; an effect the other way counts as inactive or inconclusive. Potency is the fitted concentration of half-maximal effect.
SMILES,Pf growth 48h,AmpC inh detg,Pf growth 96h,Sm TGR inh,AmpC inh no detg,SARS PLP yeast
COc1ccc(N(CC(=O)NC2CC3CCC2C3)S(=O)(=O)c2ccc(C)cc2)cc1 (configuration not stated),-18%,-14%,13µM*,-5%,17%,-5%
O=C(N/N=C\c1cn(-c2ccccc2)nc1-c1ccccc1)c1ccc2c(c1)OCO2,?,-3%,12µM*,2%,-30%,0%
O=C(c1ccc2nc(-c3ccco3)c(-c3ccco3)nc2c1)N1CCN(c2ccccc2)CC1,-5%,?,·,35µM*,95%,-11%
COc1cccc(-c2nc(C(N)=O)c3[nH]c(=O)n(-c4cccc(Cl)c4)c3n2)c1OC,15µM*,?,?,-3%,36%,1%
COCCn1c(SCC(=O)N(C)C2CCS(=O)(=O)C2)nc2ccccc2c1=O (configuration not stated),-2%,2%,14%,·,-3%,0%
CCOC(=O)c1cnc2c(Cl)cc(Cl)cc2c1NCCCN1CCOCC1,?,?,0%,13µM*,-3%,-2%
CCC(=O)c1ccc(N2CCN(S(=O)(=O)c3ccccc3)CC2)c(F)c1,-5%,4%,9.3µM*,12%,-1%,0%
O=C(Cn1cc([N+](=O)[O-])ccc1=O)NCC1COc2ccccc2O1 (configuration not stated),-6%,6%,-12%,?,-29%,1%
CC(CCc1ccccc1)NC(=O)c1ccccc1C(=O)O (configuration not stated),27%,-4%,0%,-17%,-10%,-1%
CO[C@H]1C[C@@H]2CC[C@@H](C)[C@@](O)(O2)C(=O)C(=O)N2CCCC[C@H]2C(=O)O[C@H]([C@H](C)C[C@@H]2CC[C@@H](OCCO)[C@H](OC)C2)CC(=O)[C@H](C)/C=C(\C)[C@@H](O)[C@@H](OC)C(=O)[C@H](C)C[C@H](C)/C=C/C=C/C=C/1C,1.5µM*,·,2.1µM*,·,·,·
COc1ccc(C(O)c2nccc3cc(OC)c(OC)cc23)cc1OC (configuration not stated),2%,9%,-1%,-2%,-7%,0%
Cc1ccc(CNC(=O)C2CCN(S(=O)(=O)c3cccs3)CC2)o1,?,4%,87%,5.6µM*,20%,4%
O=C(CSc1nc2ccccc2n1Cc1ccccc1)N/N=C/c1ccco1,?,4%,?,-28%,-25%,-34%
O=C(c1ccccc1OCc1ccccc1Br)N1CCN(c2ncccn2)CC1,?,-6%,?,0%,99%,-16%
COc1ccc(Cn2nnnc2C(c2ccccc2Cl)N2CCN(C3CCCC3)CC2)cc1 (configuration not stated),15µM*,-13%,75%,0%,66%,8%
COc1cc(C(=O)N(C)C2CCCCC2)ccc1OC1CCN(C(C)=O)CC1,-7%,-5%,?,-14%,42%,1%
CCOC(=O)C1CCCCN1Cc1cccc(OCc2ccccc2)c1 (configuration not stated),-13%,-6%,13µM*,-3%,21%,-7%
CCCn1c(SC(C)C(=O)NCC2CCCO2)nc2sc3c(c2c1=O)CCC3 (configuration not stated),13µM*,-11%,?,-4%,80%,-2%
COc1cc(/C=C(\NC(=O)c2ccccc2)C(=O)Nc2nccs2)ccc1OC(C)=O,0%[0.00184 µM],-1%,3%,0%,-16%,2%
COc1ccc(CNC(C)C23CC4CC(CC(C4)C2)C3)c(OC)c1OC (configuration not stated),12µM*,-4%,9.3µM*,-5%,25%,-1%
COC/C=C/C1=CC2=CC(=O)C(C)(OC(=O)c3cnc4ccccc4n3)C(=O)C2=CN1C1CCCCC1 (configuration not stated),-3%,-8%,0%,?,58%,-1%
COC(=O)COc1ccc(S(=O)(=O)N2CCN(c3ccc(F)cc3)CC2)cc1,·,-8%,?,1%,23%,-2%
CC(=O)c1ccc(NC(=O)c2ccc3c(=O)n4c(nc3c2)CCCCC4)cc1,?,-6%,18%,-14%,25%,3%
O=C(Nc1nc(-c2ccc(F)cc2)cs1)C1CCN(C(=O)c2ccc(F)cc2)CC1,?,-1%,6.6µM*,-7%,23%,1%
Cc1cccc(-c2nc3c4ccccc4nc(NCc4ccccc4Cl)n3n2)c1,·,19%,·,24%,·,·
SMILES,Pf growth 48h,AmpC inh detg,Pf growth 96h,Sm TGR inh,AmpC inh no detg,SARS PLP yeast
Cn1c(=O)c2c(nc(SCC(=O)N3CCc4ccccc4C3)n2C)n(C)c1=O,0%,-10%,10µM*,-2%,0%,9%
Cc1onc(-c2ccccc2Cl)c1C(=O)Nc1cccc2cccnc12,9.3µM*,?,?,-20%,-2%,-10%
CN1C2CCC1/C(=C/c1cccn1C)C(=O)/C2=C\c1cccn1C,-17%,8%,-2%,35µM*,17%,5%
O=C(Nc1cc(Cl)ccc1Cl)C1CC(=O)N(c2ccc(Br)cc2)C1 (configuration not stated),·,-3%,?,-6%,-13%,-7%
Cc1ccc(-c2c(C(=O)N/N=C/c3ccc(C)o3)nnn2-c2nonc2N)cc1,?,-3%,2.3µM*,?,?,-2%
CCOc1cc(C2C3=C(CCCC3=O)N(CC(=O)O)C3=C2C(=O)CCC3)ccc1OC,-5%,-10%,20%,89µM*,-6%,-10%
O=C(O)CN(c1ccc(F)cc1)S(=O)(=O)c1ccc2c(c1)OCCO2,45%,-3%,-5%,4%,-11%,7%
COc1ccccc1CN1CCN(C2CCN(C(=O)Nc3ccccc3)CC2)C(=O)C1=O,·,12%,·,2%,·,·
CC1(C)Cc2c(sc3c2c(=N)n(Cc2ccco2)c(=O)n3CC(=O)Nc2cccc(Cl)c2)CO1,?,-12%,10µM*,-36%,36%,14%
O=C(c1ccc([N+](=O)[O-])o1)N1CCN(c2nc3c(Cl)cccc3s2)CC1,1.3µM*,-16%,1µM*,-20%,-21%,0%
Cc1ccc(N2C(=O)CC(Sc3nc(C)cc(C)n3)C2=O)cc1 (configuration not stated),-7%,2%,?,-46%,-10%,-7%
COc1ccc2c(c1)c1nc3ccccc3nc1n2Cc1ccc(OC(C)C)c(OC)c1,12µM*,-7%,?,6%,-15%,-5%
O=c1cc(-c2ccccc2)n2c(SCc3ccc(Br)cc3)nnc2[nH]1,·,-4%,·,4%,·,·
CCOC(=O)c1ccc(NC(=O)NC2CC3CCC(C2)N3)cc1 (configuration not stated),-14%,2%,i,-1%,-36%,-1%
CCCC(O)(c1ccc(OC)cc1)C(CN1CCOCC1)c1ccc(Cl)cc1 (configuration not stated),?,-12%,-13%,-31%,195%,-2%
Cc1ccc(-n2c(Cc3cccn3C)nnc2SCC(=O)Nc2nnc(C)s2)cc1,?,?,-11%,-24%,43%,-5%
Cc1cc(C)cc(NC(=O)C(=O)NC(C)c2ccccc2)c1 (configuration not stated),·,12%,·,7%,·,·
